# In PubChem BioAssay (Tox21):
# A number with no mark means an inactive call. Records with an inconclusive call do not appear. Where a call stands in place of a potency, no number is given. Activity calls are given as the source filed them. The call rests on the fitted dose curve; in most records, active means well fitted curve in the direction sought with a large enough effect in the repeat runs; inconclusive means weak or mixed curves; inactive means no such curve, though single readings can be large; an effect the other way counts as inactive or inconclusive.
# Legend:
# [1] = qHTS RealTime-Glo MT Cell Viability Assay in HepG2 cells - 24 hour (AID 1224867); further: nearly all actives have a fitted effect of over 50% in size
# Outline: (§1)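 Compound treatment began 5 h after plating HepG2 cells (600/well) with NanoLuc luciferase and prosubstrate. Plates stayed at 37 C for 40 h; luminescence was captured at six time points, 0 h through 40 h.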
# [2] = qHTS RealTime-Glo MT Cell Viability Assay in HEK293 cells - 32 hour (AID 1224868); further: top concentration of the series differs between compounds; nearly all actives have a fitted effect of over 50% in size
# Outline: (§2)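 Quantitative high-throughput screen of the Tox21 10K library in HEK293: cells and RealTime-Glo reagents plated together, compound added at 5 h, luminescence monitored through 40 h at 37 C.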
# [3] = A CellTox Green Cytotoxicity Assay to monitor cytotoxicity in HEK293 cells - 0 hour (AID 1224869); further: nearly all actives have a fitted effect of over 50% in size
# Outline: (§3)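 HEK293 cells premixed with CellTox Green dye were seeded at 600 cells/well and left 5 h at 37 C/5% CO2 before pin transfer of 23 nL compound in DMSO. Fluorescence from dye bound to dead-cell DNA was read during 40 h treatment.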
# [4] = qHTS RealTime-Glo MT Cell Viability Assay in HepG2 cells - 40 hour (AID 1224870); further: nearly all actives have a fitted effect of over 50% in size
# Outline: (§4)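 HepG2 cells mixed with RealTime-Glo MT reagents (NanoLuc plus cell-permeant prosubstrate) were seeded at 600 cells/well, incubated 5 h at 37 C/5% CO2, then pinned with compounds in DMSO; nonlytic luminescence tracked viability during 40 h treatment.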
# [5] = A CellTox Green Cytotoxicity Assay to monitor cytotoxicity in HEK293 cells - 40 hour (AID 1224871); further: nearly all actives have a fitted effect of over 45% in size
# Outline: as §3
# [6] = qHTS RealTime-Glo MT Cell Viability Assay in HepG2 cells - 8 hour (AID 1224873); further: nearly all actives have a fitted effect of over 55% in size
# Outline: as §4
# [7] = qHTS RealTime-Glo MT Cell Viability Assay in HEK293 cells - 40 hour (AID 1224874); settings: RealTime-Glo luminescence, hits give low values; further: nearly all actives have a fitted effect of over 50% in size
# Outline: (§5)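 HEK293 cells mixed with RealTime-Glo reagents (NanoLuc plus cell-permeant prosubstrate) at 600 cells/well, preincubated 5 h at 37 C/5% CO2, then given 23 nL compound in DMSO. Nonlytic luminescence from viable cells was read at 0, 8, 16, 24, 32 and 40 h.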
# [8] = A CellTox Green Cytotoxicity Assay to monitor cytotoxicity in HEK293 cells - 24 hour (AID 1224875); further: series mostly up to about 77 µM; nearly all actives have a fitted effect of over 45% in size
# Outline: as §3
# [9] = A CellTox Green Cytotoxicity Assay to monitor cytotoxicity in HepG2 cells - 16 hour (AID 1224876); further: nearly all actives have a fitted effect of over 45% in size; further: potency means the concentration at half of the fitted maximal effect
# Outline: (§6)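 HepG2 cells were seeded together with the CellTox Green dye at 600 cells/well, left 5 h at 37 C/5% CO2, then given compounds in DMSO. Fluorescence from dye bound to dead-cell DNA was read repeatedly over 40 h of treatment at 37 C.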
# [10] = qHTS RealTime-Glo MT Cell Viability Assay in HepG2 cells - 32 hour (AID 1224877); further: nearly all actives have a fitted effect of over 55% in size
# Outline: as §1
# [11] = A CellTox Green Cytotoxicity Assay to monitor cytotoxicity in HepG2 cells - 24 hour (AID 1224878); further: nearly all actives have a fitted effect of over 45% in size
# Outline: as §6
# [12] = A CellTox Green Cytotoxicity Assay to monitor cytotoxicity in HepG2 cells - 40 hour (AID 1224879); further: nearly all actives have a fitted effect of over 40% in size
# Outline: as §6
# [13] = qHTS RealTime-Glo MT Cell Viability Assay in HEK293 cells - 0 hour (AID 1224880)
# Outline: as §5
# [14] = A CellTox Green Cytotoxicity Assay to monitor cytotoxicity in HepG2 cells - 0 hour (AID 1224882); further: nearly all actives have a fitted effect of over 35% in size
# Outline: as §6
# [15] = A CellTox Green Cytotoxicity Assay to monitor cytotoxicity in HepG2 cells - 32 hour (AID 1224883); further: nearly all actives have a fitted effect of over 50% in size
# Outline: as §6
# [16] = A CellTox Green Cytotoxicity Assay to monitor cytotoxicity in HEK293 cells - 8 hour (AID 1224884); further: nearly all actives have a fitted effect of over 35% in size
# Outline: as §3
# [17] = qHTS RealTime-Glo MT Cell Viability Assay in HepG2 cells - 16 hour (AID 1224885); further: nearly all actives have a fitted effect of over 50% in size
# Outline: as §1
# [18] = qHTS RealTime-Glo MT Cell Viability Assay in HEK293 cells - 24 hour (AID 1224886)
# Outline: as §2
# [19] = A CellTox Green Cytotoxicity Assay to monitor cytotoxicity in HEK293 cells - 32 hour (AID 1224881); further: nearly all actives have a fitted effect of over 40% in size
# Outline: as §3
# [20] = qHTS RealTime-Glo MT Cell Viability Assay in HEK293 cells - 16 hour (AID 1224872)
# Outline: as §2
Compound,outcome [1],outcome [2],outcome [3],outcome [4],Potency [5],outcome [6],max response [7] [%],Potency [8],Potency [9],outcome [10],Potency [11],Potency [12],Potency [13],Potency [14],Potency [15],Potency [16],outcome [17],outcome [18],Potency [19],outcome [20]
Cc1ccccc1OCC(=O)O,inactive,inactive,inactive,inactive,inactive,inactive,3.48,inactive,inactive,inactive,inactive,inactive,inactive,inactive,inactive,inactive,inactive,inactive,,
CCOC(=O)COc1ccc2c(C)c(CCN(CC)CC)c(=O)oc2c1Cl,inactive,inactive,inactive,inactive,inactive,inactive,1.31,inactive,inactive,inactive,,inactive,inactive,inactive,inactive,inactive,inactive,inactive,inactive,
O=C(O)CCC(=O)Nc1ccc(S(=O)(=O)Nc2nccs2)cc1,inactive,inactive,inactive,inactive,inactive,inactive,2.99,,,inactive,,,inactive,inactive,,inactive,inactive,inactive,inactive,inactive
CCN(CC)CC,inactive,inactive,inactive,inactive,inactive,inactive,-12.9,,,inactive,inactive,,inactive,inactive,inactive,inactive,inactive,inactive,inactive,inactive
CCOC(=O)[C@H](CCc1ccccc1)N[C@H]1CS[C@H](c2cccs2)CN(CC(=O)O)C1=O,inactive,inactive,inactive,inactive,inactive,inactive,0.833,,,inactive,inactive,inactive,inactive,inactive,inactive,inactive,inactive,inactive,inactive,inactive
Cc1ccc(S(=O)(=O)NC(=O)NN2CC3CCCC3C2)cc1 (stereo not given),inactive,inactive,inactive,inactive,inactive,inactive,5.04,inactive,,inactive,inactive,inactive,inactive,inactive,inactive,inactive,inactive,inactive,inactive,
O=C(O)COc1ccc2ccccc2c1,inactive,inactive,inactive,inactive,inactive,inactive,1.62,,inactive,inactive,inactive,inactive,inactive,inactive,inactive,inactive,inactive,inactive,inactive,inactive
Clc1cc(Cl)c(Cl)c(Cl)c1Cl,inactive,inactive,inactive,inactive,inactive,inactive,-0.18,,inactive,inactive,inactive,inactive,inactive,inactive,,inactive,inactive,inactive,inactive,inactive
Cc1ccc2ccccc2n1,inactive,inactive,inactive,inactive,inactive,inactive,18.8,,138 nM (active),inactive,inactive,inactive,inactive,inactive,inactive,inactive,inactive,inactive,inactive,inactive
COC(=O)/C=C(\C)CCC=C(C)C,inactive,inactive,inactive,inactive,inactive,inactive,9.52,inactive,inactive,inactive,inactive,inactive,inactive,inactive,inactive,inactive,inactive,inactive,inactive,
CC(=O)Oc1ccc(C(C)=O)cc1,inactive,inactive,inactive,inactive,inactive,inactive,-8,,inactive,inactive,,inactive,inactive,inactive,inactive,inactive,inactive,inactive,inactive,inactive
CCO/C=C1\N=C(c2ccccc2)OC1=O,inactive,inactive,inactive,inactive,inactive,inactive,18.4,,,inactive,inactive,inactive,inactive,inactive,inactive,inactive,inactive,inactive,,inactive
C[C@H]1COc2c(C3(N)CC3)c(F)cc3c(=O)c(C(=O)O)cn1c23,inactive,inactive,inactive,inactive,inactive,inactive,1.9,inactive,inactive,inactive,,inactive,inactive,inactive,inactive,inactive,inactive,inactive,inactive,
O=C(O)Cc1ccccc1Oc1ccc(Cl)cc1Cl,inactive,inactive,inactive,inactive,inactive,inactive,4.29,inactive,inactive,inactive,inactive,,inactive,inactive,inactive,inactive,inactive,inactive,inactive,
